# The supplement of paper PMC7156485
# ± gives the standard deviation of the averaged measurements.
# What was measured:
# Conditions in all cases: concentration: 10 µM; 24 h
# HCC1569 [1] = assay: cell number relative to DMSO (% of DMSO); higher = more cells (less growth inhibition / toxicity)
# In short: (§1)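 Cells were seeded at 800 per well in 384-well plates with RPMI containing 10% FBS; both HCC1569 and TDF lines were used. Compounds were added at 10 µM for 24 h at 37 °C, in triplicate, before fixation in 3.7% formaldehyde and staining with a rabbit anti-H1.0 antibody, an AlexaFluor 647 secondary and DAPI. H1.0 nuclear intensity or cell number is reported as percent of the plate control using the median of replicates, and HCC1569 values were smoothed for positional effects.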
# TDF [2] = assay: as above
# In short: as §1
# TDF [3] = assay: H1.0 immunofluorescence intensity relative to DMSO (% of DMSO); higher = stronger H1.0 induction, active = 120 or more
# In short: as §1
# HCC1569 [4] = assay: H1.0 immunofluorescence intensity relative to DMSO (% of DMSO); higher = stronger H1.0 induction, active = 140 or more
# In short: as §1
# 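Throughout, for H1.0 immunofluorescence intensity relative to DMSO: TDF is a line of transformed human dermal fibroblasts of mesenchymal origin.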
# 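Throughout, for cell number relative to DMSO: TDF denotes transformed human dermal fibroblasts of mesenchymal origin.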
SMILES,cell number (HCC1569 [1]),cell number (TDF [2]),H1.0 immunofluorescence intensity (TDF [3]),H1.0 immunofluorescence intensity (HCC1569 [4])
Nc1nc(=O)c2ncn(CCC(CO)CO)c2[nH]1 [Penciclovir],103,103,90.4 (inactive),117 (inactive)
CNNCc1ccc(C(=O)NC(C)C)cc1 [Procarbazine],102,106,92.4 (inactive),108 (inactive)
"CC(=O)OC1C(C)OC(Oc2c(-c3ccc(O)cc3)oc3cc(O)cc(O)c3c2=O)C(O)C1OC(C)=O (configuration not stated) [RSK Inhibitor, SL0101]",97.7,92.8,102 (inactive),107 (inactive)
CS(=O)(=O)O.Cc1c(O)cccc1C(=O)NC(CSc1ccccc1)C(O)CN1CC2CCCCC2CC1C(=O)NC(C)(C)C (configuration not stated) [Nelfinavir mesylate],102,112,90.6 (inactive),116 (inactive)
NC(N)=NC(N)=Nc1ccccc1 [1-Phenylbiguanide],105,114,89.2 (inactive),84.1 (inactive)
N#CCNC(=O)c1ccc(-c2ccnc(Nc3ccc(N4CCOCC4)cc3)n2)cc1,64.8,36.1,132 (active),127 (inactive)
O=C1NC(=O)C(c2ccccc2[N+](=O)[O-])=C1Nc1ccc(O)c(Cl)c1,96.8,107,97.8 (inactive),111 (inactive)
O=S(=O)(NCc1ccccn1)c1ccc(Br)c2ccccc12 [4-bromo-N-(2-pyridinylmethyl)-1-naphthalenesulfonamide],99.1,99.2,96.2 (inactive),107 (inactive)
CCCCCCCCCC(=O)NC(CN1CCOCC1)C(O)c1ccccc1.Cl (racemic),94,91.9,105 (inactive),109 (inactive)
CCCCCC=CCC=CCC=CCCCCCCC(=O)OC(COCCCCCCCCCCCCCCCC)COP(=O)([O-])OCC[N+](C)(C)C (configuration not stated),101,98.5,96.6 (inactive),96.9 (inactive)
CCCCCC(O)C=CC=CCCCCCCCC(=O)O (configuration not stated),96,97.2,96.4 (inactive),101 (inactive)
COc1ccc(C=C2c3ccccc3C(=O)c3ccccc32)cc1O [10-(3-hydroxy-4-methoxybenzylidene)-9(10H)-anthracenone],62.7,10.4,189 (active),207 (active)
NC(=S)c1ccc[n+](C2OC(COP(=O)([O-])OP(=O)(O)OCC3OC(n4cnc5c(N)ncnc54)C(OP(=O)([O-])O)C3O)C(O)C2O)c1.[Na+] (configuration not stated) [Thio-NADP sodium],94.1,100,91.7 (inactive),104 (inactive)
C=CCCCCCCCCCC(=O)O [11-Dodecenoic acid],97.4,98.7,102 (inactive),103 (inactive)
CCC1OC(=O)C(C)C(OC2CC(C)(OC)C(O)C(C)O2)C(C)C(OC2OC(C)CC(N(C)C)C2O)C(C)(OC)CC(C)C(=O)C(C)C(O)C1(C)O (configuration not stated) [Clarithromycin],98.4,93,94.3 (inactive),94.6 (inactive)
Cc1cc(C(C)(C)C)c(O)c(C(C)(C)C)c1,99.4,105,90.4 (inactive),99 (inactive)
Cn1cnc2c(NCc3ccccc3)nc(NCCO)nc21,94.5,107,103 (inactive),107 (inactive)
C=CC1(C)CC(=O)C2(O)C(C)(O1)C(OC(C)=O)C(O)C1C(C)(C)CCC(O)C12C (configuration not stated) [Forskolin],89.77 ± 0.53,105 ± 3.9,88.8 (inactive),96.6 (inactive)
O=c1[nH]ccc2c(S(=O)(=O)N3CCCNCC3)cccc12,106,110,86 (inactive),104 (inactive)
CC1(C)C=Cc2c(ccc3c2OC[C@@H](c2ccc(O)cc2O)C3)O1,99.4,93.1,101 (inactive),109 (inactive)
Nc1ccn(C2OC(CO)C(O)C2O)c(=O)n1 (configuration not stated) [Cytarabine],79.6,51.3,105 (inactive),102 (inactive)
CNCCC(Oc1ccc(C(F)(F)F)cc1)c1ccccc1 (configuration not stated) [Fluoxetine],99.3,94.1,100 (inactive),135 (inactive)
CC(O)C1C(=O)N2C(C(=O)O)=C(SC3CNC(C(=O)N(C)C)C3)C(C)C12 (configuration not stated) [Meropenem],105,98.2,97 (inactive),94.3 (inactive)
